USP8 block: inhibitors of human USP8 deubiquitinase. Ubiquitin carboxyl-terminal hydrolase 8 (Homo sapiens), P40818. purified USP8, Ub-rhodamine cleavage fluorescence, 30 min. inhibition, % at 20 µM. actives 4.2% (n = 47,000). AID 1645853, 2021
USP10 block: inhibitors of human USP10 deubiquitinase. AID 1645856, 2021. inhibition, % at 20 µM. Ubiquitin carboxyl-terminal hydrolase 10 (Homo sapiens), Q14694. purified USP10, Ub-rhodamine fluorescence, 60 min. actives 1.1% (n = 47,000)
USP17 block: inhibitors of human USP17 deubiquitinase. Ubiquitin carboxyl-terminal hydrolase 17-like protein 5 (Homo sapiens), A8MUK1. inhibition, % at 50 µM. AID 1645855, 2021. purified USP17, Ub-rhodamine cleavage fluorescence, 3 h. actives 6.5% (n = 47,000)
USP30 inh: inhibitors of human USP30 deubiquitinase | Ubiquitin carboxyl-terminal hydrolase 30 (Homo sapiens), Q70CQ3 | purified USP30, Ub-rhodamine cleavage fluorescence | inhibition, % at 25 µM | actives 5.3% (n = 47,000)
USP28 block: inhibitors of human USP28 deubiquitinase; actives 3% (n = 47,000); inhibition, % at 25 µM; purified USP28, Ub-rhodamine cleavage fluorescence, 30 min
The depositor's hits bear a star; i = inactive; x = no result shown. Most compounds without a hit are left out; they make up all but 14% or so of the library. Rule as the data show it: active = inhibition above about 30%; inactive = the rest.

SMILES	USP8 block	USP10 block	USP17 block	USP30 inh	USP28 block
CC(C)(C)N=C1Nc2ccccc2NC12CCCN(S(=O)(=O)C1CC1)C2 (centres undefined)	1	-6	-27	-111	-26
CCCCNC(=O)c1cc(-c2ccc(C)cc2)n(C2CCS(=O)(=O)C2)n1 (centres undefined)	0	-2	-6	x	x
O=C(CSc1n[nH]c(-c2ccccc2)n1)NCC1CCCO1 (centres undefined)	0	1	-7	-2	0
O=C(c1csc2ccccc12)N1CCN(c2ccc(Cl)c(Cl)c2)CC1	6	6	1	33*	6
O=C(Cn1c(=O)n(C2CC2)c(=O)c2nscc21)Nc1ccc(F)cc1	1	-6	-10	-28	0
Cc1ccc2c(c1)n(S(=O)(=O)c1ccc(F)cc1)c(=O)n2S(=O)(=O)c1ccc(F)cc1	26	5	33*	35*	19
Cc1nc(N2CCCC2)c2oc3ccccc3c2n1	-5	-1	-10	-23	-7
COc1ccccc1OCC(=O)Nc1ccc(-c2nc3ccccc3s2)cc1	0	-5	-16	-51	-23
CCC(=O)N1CCCC2(C/C=C/CNC(=O)c3ccccc3OCCN(C)C2=O)C1 (centres undefined)	0	-1	-5	2	-2
CCOC(=O)N1CCC(NC(=O)c2cnn3c(-c4ccccc4)ccnc23)CC1	-5	-5	32*	40*	3
O=C(Cn1cc(-c2ccccc2)oc1=O)NCc1ccc(Cl)cc1	31*	-2	41*	35*	27
Cc1cc(C)nc(N2CCC(NC(=O)c3ccccc3F)CC2)n1	2	-1	24	21	5
Cc1nc(-c2ncc[nH]2)cc(C2CCN(C(=O)c3nccc4ccccc34)CC2)n1	5	1	4	12	0
CC1(c2ncc(CNC(=O)c3n[nH]c4c3CCC4)cn2)CCCCO1 (centres undefined)	-15	-1	-2	-11	-9
CNc1cc(C)nc(C2CN(C(=O)c3ccc(C)n(C)c3=O)CCO2)c1 (centres undefined)	-34	0	8	32*	4
COc1ccc(NC(=O)CC(=O)c2ccc([N+](=O)[O-])cc2)cc1S(=O)(=O)Nc1ccc(Br)cc1	72*	53*	34*	60*	42*
O=C(Cn1cnc2c(nc3n2CCCCC3)c1=O)NCCC1=CCCCC1	-1	-7	6	-13	2
COc1ccccc1-c1nc2c3c(C)c(C)n(-c4ccc(Br)cn4)c3ncn2n1	14	-7	51*	-149	-12
COc1ccc(Nc2cc(C(=O)NCc3cccnc3)c3ccccc3n2)cc1OC	6	2	40*	14	8
O=C1N[C@H]2CCCN(C(=O)c3cnco3)[C@H]2CCCCCOc2ccccc21	-6	0	-1	1	0
CSc1ccc(/C=C/c2nc(-c3ccccc3O)n[nH]2)cc1	64*	21	46*	9	29
COc1ccc(OC)c(NC(=O)Cn2c(=O)n(C3CCCCC3)c(=O)c3ccccc32)c1	18	43*	24	28	13
c1ccc(-c2cc3c(NCc4ccccn4)ncnc3s2)cc1	21	5	35*	26	26
CCOC(=O)N1CCC(NC(=O)Cn2ccc3ccccc32)CC1	0	0	-11	-5	-5
Cc1ccccc1S(=O)(=O)NCc1cnc(C2CCCCO2)nc1 (centres undefined)	10	1	9	21	13
SMILES	USP8 block	USP10 block	USP17 block	USP30 inh	USP28 block
Cc1cccc(-n2nnc(C(=O)Nc3ccc(F)cc3)c2C)c1	18	4	19	32*	19
c1cnc(-c2n[nH]c(C3CCN(C4CCNC4)CC3)n2)cn1 (centres undefined)	-241	-6	54*	-6	51*
Cc1cc2cc(CNC(=O)c3ccccc3[N+](=O)[O-])ccc2[nH]1	-59	0	39*	1	8
CCc1nc2ccc(C(=O)N(C)Cc3ccccc3)cc2nc1CC	13	4	5	16	16
COc1ccc(NC(=O)CSc2oc(-c3ccc(C)cc3)nc2S(=O)(=O)c2ccc(Br)cc2)c(OC)c1	13	2	59*	16	10
COc1ccc(NC(=O)c2nnn(-c3ccccc3F)c2C)cc1OC	0	1	-7	-2	74*
COc1nc(OC)nc(N2CCC(NC(=O)C(Cc3ccc(C)cc3)NC(C)=O)CC2)n1 (centres undefined)	-2	0	20	34*	7
Cc1nn(-c2ccccc2)c(C)c1S(=O)(=O)Nc1cccnc1	-8	2	-71	-13	-9
COc1cccc(N2CCN(c3ccc4nnc(CCC(=O)NC5CCCCC5)n4n3)CC2)c1	-3	-3	-1	9	-1
CCCCn1cnc2c3cc(F)ccc3n(C)c2c1=O	15	4	65*	65*	22
COc1ccc(-c2csc(-c3ccncc3)n2)c(OC)c1	15	1	0	-9	-1
O=C(CSc1nnc2ccccn12)Nc1ccc2[nH]c(=O)[nH]c2c1	1	-2	6	-123	-11
CC(C)(C)c1ccc(C(=O)Nc2ccc([C@@H](O)[C@H]3COCC(=O)N3)cc2)cc1	2	-1	-1	-24	47*
Cc1ccc2[nH]c(=O)c(CN(C(=O)Nc3ccc(F)cc3)C3CCCC3)cc2c1	-2	-2	0	24	4
O=C(COc1ccc(Br)cc1)Oc1ccc(-n2cnnn2)cc1	11	1	-6	-18	-6
CC1CCN(c2ccc3nnc(CCC(=O)NCCN4CCCC4)n3n2)CC1	-9	-3	-17	-23	-12
N#Cc1c2n(c(=O)n(CC(=O)N(C3=CCCCC3)C3CC3)c1=O)CCC2	-39	-6	-123	-420	-121
CCC1(C)NC(=O)[C@H](CCCCCC(=O)C2CO2)NC(=O)[C@H]2CCCN2C(=O)[C@H](Cc2ccccc2)NC1=O (some centres undefined)	6	-1	-15	-6	-4
Cc1ccc(NC(=O)Nc2ccccc2OCc2cc(=O)n3cc(C)ccc3n2)cc1	32*	17	4	-3	18
CC(OC(=O)c1ccc2c(c1)OCCO2)C(=O)NCC1CCCCC1 (centres undefined)	3	1	29	53*	22
Cc1cc2c(=O)n3c(nc2s1)CCN(C(=O)CC(C)n1nc(C)c(C)c1C)CC3 (centres undefined)	20	1	10	23	11
CC(C)OCCCNc1nnc(-c2nc(C3CC3)no2)c2ccccc12	5	8	0	16	3
CN1C(=O)OC[C@@H]2CCN(C(=O)NCCc3c[nH]c4ccccc34)C[C@H]21	6	-2	7	-137	1
CCn1c(Cn2cccn2)nc2cc(NC(=O)c3ccccc3C)ccc21	-2	2	-3	-15	46*

Screens as filed in PubChem BioAssay.
